# UGM FP inh – Mtb UDP-galactopyranose mutase inhibition; P9WIQ1; purified UGM, fluorescence polarization probe displacement; inhibition, % at 10 µM; actives 0.06% (n = 320,000); in the data active = inhibition above about 10%, passing the limit was not always enough
# Target sequence (P9WIQ1 whole entry, looked up): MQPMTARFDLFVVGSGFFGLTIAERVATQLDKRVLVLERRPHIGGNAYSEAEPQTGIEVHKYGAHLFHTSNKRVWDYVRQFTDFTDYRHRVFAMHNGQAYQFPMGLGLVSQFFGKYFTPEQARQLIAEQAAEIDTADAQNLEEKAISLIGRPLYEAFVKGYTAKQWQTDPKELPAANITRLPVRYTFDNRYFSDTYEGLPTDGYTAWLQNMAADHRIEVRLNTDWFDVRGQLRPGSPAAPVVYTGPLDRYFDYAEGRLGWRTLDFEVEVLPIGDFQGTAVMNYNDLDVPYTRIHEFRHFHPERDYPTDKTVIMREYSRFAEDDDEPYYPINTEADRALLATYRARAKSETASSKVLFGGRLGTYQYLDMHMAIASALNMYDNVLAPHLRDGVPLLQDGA
# FBA Mtb inh – inhibits M. tuberculosis FBA enzyme | P9WQA3 | actives 2.3% (n = 360,000) | purified M. tuberculosis FBA, fluorescence read-out | AID 588726 | inhibition, % at 1 µM; in the data active = inhibition above about 27%;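 note: 0% = vehicle and 100% = reference inhibitor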
# GDH-TPI inh – GDH-TPI coupled enzyme inhibition counter-screen; GDH-TPI coupled enzyme counterscreen, NADH absorbance; inhibition, % at 4.8 µM; actives 1.2% (n = 360,000); in the data active = inhibition above about 30%;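 note: 0% = DMSO wells and 100% = wells lacking the enzyme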
# Rv3671c protease – inhibits the M. tuberculosis serine protease Rv3671c. inhibition, % at 5.96 µM. actives 0.048% (n = 320,000); in the data active = inhibition above about 38%;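 note: extracellular domain of Rv3671c used as enzyme; 0% = enzyme with DMSO and 100% = no enzyme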
# Mtb betalactam – beta-lactam sensitization of Mtb H37Rv; actives 0.27% (n = 330,000); M. tuberculosis H37Rv growth with meropenem, percent inhibition; AID 434955; inhibition, % at 25 µM; call rule not given here;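 note: growth measured after seven days incubation then overnight dye step; 0% = bacteria only wells and 100% = bacteria with antibiotic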
# * marks the source's active call; other numbers are inactive results; · = no result given; + = active, no number. This is a sample that favours compounds with a hit; in the whole collection about 3.5% have one here.
SMILES,UGM FP inh,FBA Mtb inh,GDH-TPI inh,Rv3671c protease,Mtb betalactam
CCC(=O)N1N=C(c2ccc(NS(=O)(=O)c3ccc(C)cc3)cc2)CC1c1ccco1 (stereo not drawn),0,2,2,-17,-1
Cc1cc(C)cc(OCC(=O)OCC(=O)Nc2cc(S(=O)(=O)N3CCOCC3)ccc2Cl)c1,-3,5,1,4,3
O=[N+]([O-])c1ccc(C=NNC(=S)NN=Cc2ccc([N+](=O)[O-])cc2)cc1,·,-1,31*,·,·
COc1cc(/C=N/NC(=O)c2ccc(O)cc2)ccc1Oc1ccc([N+](=O)[O-])cn1,1,-3,24,-10,18
COc1cccc(/C=N/NC(=O)c2ccc3nc[nH]c3c2)c1,-2,-1,12,2,-10
Nc1ccc(C(=O)N/N=C/c2c[nH]c3ccccc23)cc1,1,0,41*,-5,2
Cc1csc(NC(=O)C(C)Oc2ccc(Cl)cc2C)n1 (stereo not drawn),-1,-2,-4,-4,41
CC1(C)OC(C)(C)/C(=C\c2ccc(OCC(N)=O)cc2)C1=O,2,-6,35*,3,-1
COc1ccc(-n2nc3cc(C)c(NC(C)=O)cc3n2)cc1,-2,114*,7,2,4
COc1cccc(-c2nn(-c3ccc(C)cc3)cc2C(=O)NCC2CCCO2)c1 (stereo not drawn),-2,7,8,6,7
CCOc1ccc(N2C(=O)CC(N(CCc3ccc(OC)cc3)C(=O)/C=C/C(=O)O)C2=O)cc1 (stereo not drawn),-4,1,2,-1,6
CCOC(=O)c1ccc(-n2c(CN3CCC(O)CC3)nc3ccc([N+](=O)[O-])cc3c2=O)cc1,-2,0,45*,-2,31
Fc1ccccc1-c1nc(-c2ccc(Br)o2)no1,0,-5,1,-3,-2
COc1ccc(NCC(=O)N/N=C/C2CCCCC2)cc1,1,-1,16,-12,48
CC1(C)CC(=O)/C(=N/Nc2ccc(Cl)cc2)CO1,1,-2,31*,-2,91
CCn1cc(C(=O)O)c(=O)c2cc(F)c(N3CCNCC3)cc21,·,55*,27,1,100
CC(C)CC(=O)Nc1c2c(nn1-c1ccc(F)cc1)CS(=O)(=O)C2,-1,2,-2,8,-6
CC(C)(C)NC(=O)C(c1ccncc1)N(Cc1ccc(F)cc1)C(=O)c1ccc(-c2ccccc2)[nH]1 (stereo not drawn),-2,-1,-1,-1,70
O=C(NCC(c1ccco1)N1CCc2ccccc21)c1cccc([N+](=O)[O-])c1 (stereo not drawn),5,-2,0,-1,-12
COc1cc(CNc2ccc3[nH]c(=O)[nH]c3c2)ccc1OCc1ccc(F)cc1,0,-1,5,4,-2
O=C(NCCCn1ccnc1)/C(=C/c1ccc(Cl)cc1)NC(=O)c1ccccc1,-3,1,-5,-7,0
CCNC(=S)N/N=C/c1ccc(C#N)cc1,-1,-5,39*,0,-8
CCOc1ccc(S(=O)(=O)N2CCN(CC)CC2)cc1NC(=O)c1ccccc1F,1,0,7,-5,-3
Cc1cc(=O)[nH]c(N/N=C/C=C/c2ccccc2)n1,-2,-2,38*,1,1
O=C(N/N=C/c1cccs1)/C(=C/c1ccccc1)NC(=O)c1ccccc1,4,0,42*,12,-1
SMILES,UGM FP inh,FBA Mtb inh,GDH-TPI inh,Rv3671c protease,Mtb betalactam
CNC(=S)NN=C(C)c1ccc(OC)cc1O,·,4,39*,·,·
CCN(C(=O)Cn1cc(C(F)(F)F)ccc1=O)C1CCS(=O)(=O)C1 (stereo not drawn),·,1,7,·,·
O=C(O)c1ccc(N/N=C/C=C/c2ccccc2[N+](=O)[O-])cc1,-2,-7,39*,6,15
O=C(COc1ccc2c(-c3ccccc3)cc(=O)oc2c1)NCCCN1CCOCC1,-4,-1,11,7,1
CCc1ccc2c(c1)c(N=NC1=NC(=O)CS1)c(O)n2CC,-2,-8,31*,-1,95
Cc1c(/C=N\NC(=O)c2c[nH]c3ccccc23)cnn1C,1,-2,17,1,5
CCOc1ccc(NC(=O)c2ccc3c(c2)N(C)CCS3)cc1,·,11,14,·,·
CC(=O)Nc1ccc2c3c(cccc13)C(=O)N(c1ccccc1)C2=O,-3,+,12,-4,8
CCOC(=O)N1CCN(c2ncnc3c2[nH]c2ccc(OC)cc23)CC1,0,125*,15,0,-7
CNc1cc(C)c(C#N)c2nc3ccccc3n12,1,+,4,-7,-9
Cc1c(N2C(=O)CS/C2=N\N=C\c2ccccc2O)c(=O)n(-c2ccccc2)n1C,1,-1,32*,-7,-3
Cc1ccccc1C(=O)N/C(=C/c1ccc(-c2cccnc2Cl)o1)C(=O)NCCCN1CCN(C)CC1,2,4,39*,0,-7
CCn1c(SCC(=O)N2CCC(C)CC2)nc2c([nH]c3ccccc32)c1=O,·,1,9,·,·
COc1ccc(/C=C(\NC(=O)c2cccs2)C(=O)NN)cc1OC,3,0,38*,·,-3
O=C(c1cnc2ccc(Cl)cc2c1Cl)N1CCOCC1,·,-2,-4,·,·
CC(OC(=O)c1ccc(Cl)c([N+](=O)[O-])c1)C(=O)N1CCN(Cc2ccccc2)CC1 (stereo not drawn),0,0,0,-5,-3
O=[N+]([O-])c1ccc(N=NNc2ccccc2)cc1,3,78*,11,-7,-4
C=CCn1c(SC(C)C#N)nc2sc(CC)cc2c1=O (stereo not drawn),2,-2,-1,-3,-2
COC(=O)NC(=S)N1CCOCC1,2,0,-6,-1,-1
O=C(O)COc1ccccc1/C=N/NC(=O)c1cc(-c2ccc(F)cc2)nc2ccccc12,2,5,51*,0,-2
Cc1coc2cc3oc(=O)c(CCC(=O)NCC(=O)O)c(C)c3cc12,3,28*,14,·,-1
COc1cccc(NC(=O)CSCc2nc3sc(C)c(C)c3c(=O)[nH]2)c1,·,-2,3,·,·
CCOC(=O)CCc1c(C)c2ccc(OCC)c(C)c2oc1=O,-1,·,·,1,-1
Cc1cc(C)nc(NS(=O)(=O)c2ccc(N)cc2)n1,-3,-3,-1,2,-1

# From PubChem
